In the library only some 1.2% were active in any assay of this set; here they are far more common.
RGS7-Gao reg: human RGS7-Galphao interaction regulation. AID 1439. Multiplexed bead flow cytometry, RGS7-Galphao binding; actives lie on both sides. P09471. 220,000 tested, 0.35% active. binding response (% of control), % at 10 µM; in the data active means binding response below about 49% or above about 150%; inconclusive means no clear call, values can overlap the other calls; inactive means in between;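 further: fluorescent Galphao held in activated GDP-AlF4 state binding bead-coupled RGS7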
Target sequence (P09471 whole entry, looked up): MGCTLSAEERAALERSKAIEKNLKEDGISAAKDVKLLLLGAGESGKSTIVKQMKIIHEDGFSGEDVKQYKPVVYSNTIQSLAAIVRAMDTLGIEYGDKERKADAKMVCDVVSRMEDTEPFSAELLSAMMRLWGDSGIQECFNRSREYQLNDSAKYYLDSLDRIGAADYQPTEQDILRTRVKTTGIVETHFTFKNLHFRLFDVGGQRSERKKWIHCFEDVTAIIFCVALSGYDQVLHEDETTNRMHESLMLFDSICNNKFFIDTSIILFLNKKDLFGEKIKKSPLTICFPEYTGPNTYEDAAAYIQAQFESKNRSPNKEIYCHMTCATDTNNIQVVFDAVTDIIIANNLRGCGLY
RGS16-Gao HTS: modulates binding between human RGS16 and Galphao. 220,000 tested, 0.38% active. O15492+P09471. binding response (% of control), % at 10 µM. bead-based flow cytometry RGS16-Galphao binding, fluorescence; actives lie on both sides;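 further: Galphao activated by GDP with aluminum fluoride before binding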
Target sequence (O15492 whole entry, looked up): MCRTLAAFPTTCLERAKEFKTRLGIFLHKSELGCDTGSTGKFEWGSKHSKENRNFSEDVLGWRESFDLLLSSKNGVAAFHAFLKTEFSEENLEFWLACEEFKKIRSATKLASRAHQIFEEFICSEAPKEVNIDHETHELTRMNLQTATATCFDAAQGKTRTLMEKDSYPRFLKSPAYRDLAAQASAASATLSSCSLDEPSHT
Target sequence (P09471 whole entry, looked up): as the sequence (P09471 whole entry, looked up) above
GSH bead fluor: GSH bead compound fluorescence profile; fluorescence (KMESF) at 10 µM; 190,000 tested, 0.25% active; GSH beads flow cytometry, compound fluorescence 488/530 nm; stronger effect = higher value; AID 1776; in the data active means fluorescence above about 89;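 further: glutathione beads carrying GST-tagged Bcl family fusion proteins plus one bare bead set; values are compound well signal with DMSO vehicle wells as background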
RGS4-Gao reg: human RGS4-Galphao interaction regulation | P09471 | Multiplexed bead flow cytometry, RGS4-Galphao binding; actives lie on both sides | binding response (% of control), % at 10 µM | 220,000 tested, 0.33% active; in the data active means binding response below about 49% or above about 150%; inactive means in between;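 further: fluorescent Galphao activated with aluminum fluoride binding bead-coupled RGS4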
Avidin bead fluor: compound fluoresces at 488/530 nm on avidin beads; 220,000 tested, 0.38% active; fluorescence (KMESF) at 10 µM; compound fluorescence 488/530 nm, flow cytometry; stronger effect = higher value; AID 1775; in the data active means fluorescence above about 47
RGS8-Gao: regulators of human RGS8-Galphao interaction | 220,000 tested, 0.34% active | response (percent of control binding), % at 10 µM | P09471 | multiplexed bead flow cytometry, RGS8-Galphao binding; actives lie on both sides; in the data active means response below about 60% or above about 140%; inactive means in between;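 further: Galphao activated as the GDP aluminium fluoride complex binding bead-coupled RGS8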
RGS-Gao: RGS4-Galphao interaction regulator (human); 1,600 tested, 99% active; shares compounds with RGS16-Gao HTS; multiplexed bead flow cytometry, RGS–Galpha-o binding; RGS4–Galpha-o binding response, % at 10 µM;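 further: fluorescently labeled Galpha-o bound to GDP with aluminium fluoride binding biotinylated RGS beads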
Biotin-avidin: counter-screen: compounds disrupting biotin binding to avidin beads; inhibition, % at 10 µM; 1,700 tested, under 10 active; shares compounds with RGS16-Gao HTS; streptavidin beads, fluorescein-biotin binding, flow cytometry;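 active means inhibition above 50%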;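 further: median green fluorescence of gated singlet beads compared with DMSO control wells; 0% = DMSO wells and 100% = complete loss of bead fluorescence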
RGS8-Gao confirm: confirmation of regulators of human RGS8-Galphao interaction; shares compounds with RGS16-Gao HTS; bead-based flow cytometry RGS8-Galphao binding, fluorescence; actives lie on both sides; binding response (% of control), % at 10 µM; 1,700 tested, 3% active; in the data active means binding response below about 72% or above about 130%; inactive means in between;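 further: Galphao activated as GDP AlF4 complex before binding bead RGS8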
RGS7-Gao confirm: RGS7-Galphao interaction regulation, single point confirmation; bead-based flow cytometry RGS7-Galphao binding; actives lie on both sides; 1,700 tested, 7.8% active; shares compounds with RGS16-Gao HTS; response (percent of control binding), % at 10 µM; in the data active means response below about 75% or above about 130%; inactive means in between;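 further: fluorescent Galphao activated with GDP and aluminum fluoride binding bead-coupled RGS7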
RGS16-Gao single: RGS16-Galphao interaction regulation, single point confirmation. shares compounds with RGS16-Gao HTS. bead-based flow cytometry, RGS16-Galphao binding; actives lie on both sides. response (% of control binding), % at 10 µM. 1,700 tested, 4% active; in the data active means response below about 74% or above about 130%; inactive means in between;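 further: Galphao activated as the GDP aluminium fluoride complex binding bead-coupled RGS16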
RGS4-Gao single: RGS4-Galphao interaction regulation, single point confirmation. shares compounds with RGS16-Gao HTS. binding response (% of control), % at 10 µM. RGS4-Galphao binding, multiplexed bead flow cytometry; actives lie on both sides. AID 1840. 1,700 tested, 4% active; in the data active means binding response below about 74% or above about 130%; inactive means in between
RGS19-Gao single: RGS19-Galphao interaction regulation, single point confirmation; bead-based flow cytometry RGS19-Galphao binding; actives lie on both sides; shares compounds with RGS16-Gao HTS; AID 1841; response (percent of control binding), % at 10 µM; 1,700 tested, 5% active; in the data active means response below about 50% or above about 160%; inactive means in between;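 further: 100% = no compound control and 0% = blank background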
Active calls of the source: *; i = inactive; ? = inconclusive; . = not tested or not shown; + = active, no number; [ ] = remark or other dose. Unless noted, how the calls were made is not given here.

SMILES | RGS7-Gao reg | RGS16-Gao HTS | GSH bead fluor | RGS4-Gao reg | Avidin bead fluor | RGS8-Gao | Biotin-avidin | RGS8-Gao confirm | RGS7-Gao confirm | RGS16-Gao single | RGS4-Gao single | RGS19-Gao single | others
CCN1CCN(C(=O)C2CCC(CNS(=O)(=O)c3ccccc3)CC2)CC1 (stereo unspecified) | . | . | 36 | . | . | . | 4 | 102 | 105 | 108 | 108 | 103
CC(=O)Nc1ccc(NC(=O)c2ccco2)cc1 | 85 | -100* | 15 | 83 | 8 | 69 | -1 | 102 | 97 | 102 | 101 | 94 | RGS-Gao=83*
Cc1cccnc1NC(=O)C1CCCN(S(=O)(=O)c2ccc3c(c2)oc(=O)n3C)C1 (stereo unspecified) | 114 | 229 | 19 | 116 | 7 | 142*[activator] | 0 | 101 | 101 | 99 | 101 | 98 | RGS-Gao=116*
Oc1c(Cl)cc(Cl)c2cccnc12 | 99 | 95 | 19 | 97 | 8 | 98 | . | . | . | . | . | .
COc1ccc(NC(=S)NC2CCCCCC2)c(OC)c1 | 106 | 22* | 5 | 103 | 9 | 92 | 1 | 101 | 122 | 101 | 107 | 92 | RGS-Gao=103*
CCOC(=O)C1(Cc2ccc(OC)cc2)CCN(C(=O)c2cccc3nccnc23)CC1 | 99 | 102 | 18 | 102 | 6 | 102 | . | . | . | . | . | .
COc1ccc2c(c1OC)C(=O)OC2Nc1ccc(S(=O)(=O)N=C(N)N)cc1 (stereo unspecified) | ? | 92 | . | 88 | 5 | 96 | . | . | . | . | . | .
COc1cccc(NC(=O)CSc2nnc(CN3CCOCC3)n2C)c1 | 22* | 6.3* | 19 | 31* | -1 | 17* | 1 | 103 | 102 | 103 | 102 | 100
COc1ccc(C)cc1NC(=O)C(Sc1nnc(Nc2cc(C)ccc2OC)s1)c1ccccc1 (stereo unspecified) | 7.2* | -13* | 8 | 11* | -3 | 3.4* | -2 | 105 | 109 | 107 | 104 | 98
Cc1cc(C)c(C)c(S(=O)(=O)N[C@@H](C)C(=O)OCC(N)=O)c1C | 97 | 101 | 25 | 100 | 25 | 103 | . | . | . | . | . | .
COCCNC(=O)c1cc(Sc2nnc(C)s2)nc2ccccc12 | ? | 40 | . | 36* | 2 | 60* | -1 | 105 | 94 | 111 | 96 | 109
CC(NC(=O)c1cncc(Br)c1)c1ccc(S(N)(=O)=O)cc1 (stereo unspecified) | 99 | 102 | 71 | 105 | 8 | 104 | . | . | . | . | . | .
Cc1cc(-n2c(=O)c(C#N)cc3c(=O)n4ccccc4nc32)no1 | 86 | -3.0* | 9 | 89 | 4 | 81 | . | . | . | . | . | . | RGS-Gao=89*
CN(C)S(=O)(=O)c1cccc(NC(=O)CCc2c[nH]c3ccccc23)c1 | 91 | 86 | 19 | 87 | 9 | 98 | . | . | . | . | . | .
Cn1c(N2CCCC2)nc2c1c(=O)n(Cc1ccc(Cl)cc1)c(=O)n2C | . | . | 44 | . | . | . | 2 | 100 | 98 | 101 | 103 | 99
CCC(=O)NC1=C(NC(C)c2ccccc2)C(=O)c2ccccc2C1=O (stereo unspecified) | 107 | 104 | 26 | 109 | 4 | 107 | . | . | . | . | . | .
NS(=O)(=O)c1ccc(CCNC(=O)COC(=O)/C=C/c2ccccc2Cl)cc1 | 98 | 99 | 22 | 101 | 6 | 101 | . | . | . | . | . | .
CC(C)(C)NC(=O)COC(=O)CCC(=O)c1ccc(Cl)cc1 | 22* | 15* | 23 | 25* | 5 | 21* | 0 | 100 | 106 | 102 | 104 | 100
CC1CCC(N2CCNCC2)CC1 (stereo unspecified) | 104 | 98 | 10 | 102 | 9 | 101 | . | . | . | . | . | .
Cc1[nH]n(-c2ccccc2)c(=S)c1C=Nc1ccc([N+](=O)[O-])cc1 | 116 | 9.8* | 7 | 86 | 3 | 74 | . | . | . | . | . | . | RGS-Gao=86*
CCOC(=O)CN1C(=O)CCSc2ccc(Cl)cc21 | ? | 106 | 18 | 101 | 9 | 101 | . | . | . | . | . | .
C=CCc1cccc(/C=N/NC(=O)c2ccccc2Br)c1O | 25* | 23* | 15 | 34* | 2 | 31* | -1 | 101 | 95 | 97 | 100 | 82
CCOC(=O)c1cc(C)nn1-c1nc(Cl)cc(OC)n1 | 97 | 45 | 6 | 92 | 1 | 80 | . | . | . | . | . | .
Cc1ccc(C)n1-c1cccc(C(=O)O)c1 | 22* | 91 | 7 | 84 | 2 | 49* | . | . | . | . | . | . | RGS-Gao=84*
CCOCCCNC(=O)c1ccc(N2CCOCC2)c(NS(=O)(=O)c2ccc(OC)cc2)c1 | 100 | 101 | 14 | 108 | 6 | 104 | . | . | . | . | . | .
SMILES | RGS7-Gao reg | RGS16-Gao HTS | GSH bead fluor | RGS4-Gao reg | Avidin bead fluor | RGS8-Gao | Biotin-avidin | RGS8-Gao confirm | RGS7-Gao confirm | RGS16-Gao single | RGS4-Gao single | RGS19-Gao single | others
C#CCNC(=O)C1=C[C@H](C2CCCCC2)[C@@H](CCCO)[C@H](OCC)O1 | 38* | 41 | 20 | 52 | 2 | 44* | 0 | 99 | 98 | 102 | 100 | 117 | RGS-Gao=52*
CCOC(=O)C1CCCN(C(=O)/C=C/c2cc(OC)c(OC)c(OC)c2)C1 (stereo unspecified) | 170*[activator] | 103 | 17 | 103 | 114* | 92 | 1 | 102 | 98 | 97 | 99 | 90 | RGS-Gao=103*
CCOC(=O)C(NCCCO)c1ccccc1 (stereo unspecified) | . | . | 43 | . | . | . | 2 | 109 | 89 | 109 | 97 | 55
O=C(NCc1ccccn1)c1ccco1 | 101 | 104 | 8 | 100 | 22 | 102 | . | . | . | . | . | .
O=C(c1ccc(F)cc1)C1CCN(S(=O)(=O)c2ccccc2)CC1 | 105 | 109 | 10 | 107 | 9 | 108 | . | . | . | . | . | .
Cc1ccc(C)c(N2CN(Cc3cccnc3)CNC2=S)c1 | 98 | 21* | 10 | 93 | 2 | 69 | 2 | 104 | 104 | 107 | 104 | 96 | RGS-Gao=93*

Source: PubChem BioAssay (NMMLSC)
